Measurements as given in ChEMBL document CHEMBL2218924, “A broad activity screen in support of a chemogenomic map for kinase signalling research and drug discovery” (Biochem J, 2013).

Key:
[1] = target: BDNF/NT-3 growth factors receptor (Homo sapiens) (UniProt Q16620); conditions: at 10 µM
[2] = target: T1, Tyrosine-protein kinase TXK (Homo sapiens) (UniProt P42681); conditions: at 1 µM
T1 sequence (whole entry): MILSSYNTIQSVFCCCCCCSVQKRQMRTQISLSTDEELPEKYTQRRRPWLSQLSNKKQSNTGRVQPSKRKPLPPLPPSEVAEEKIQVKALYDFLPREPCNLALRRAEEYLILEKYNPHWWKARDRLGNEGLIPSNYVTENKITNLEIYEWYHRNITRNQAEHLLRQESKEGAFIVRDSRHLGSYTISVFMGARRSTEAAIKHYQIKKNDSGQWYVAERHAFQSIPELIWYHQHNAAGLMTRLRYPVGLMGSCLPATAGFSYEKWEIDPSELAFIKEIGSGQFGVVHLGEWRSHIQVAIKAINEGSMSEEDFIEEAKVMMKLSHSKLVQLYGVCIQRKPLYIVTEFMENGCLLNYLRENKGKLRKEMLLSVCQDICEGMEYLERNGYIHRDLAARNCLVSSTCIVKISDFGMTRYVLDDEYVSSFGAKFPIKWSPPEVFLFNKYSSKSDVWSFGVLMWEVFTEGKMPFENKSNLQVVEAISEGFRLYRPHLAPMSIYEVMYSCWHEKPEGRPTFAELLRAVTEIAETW

[3] = target: T1, Tyrosine-protein kinase TXK (Homo sapiens); conditions: at 10 µM
[4] = target: T2, Serine/threonine-protein kinase ULK2 (Homo sapiens) (UniProt Q8IYT8); conditions: at 1 µM
T2 sequence (whole entry): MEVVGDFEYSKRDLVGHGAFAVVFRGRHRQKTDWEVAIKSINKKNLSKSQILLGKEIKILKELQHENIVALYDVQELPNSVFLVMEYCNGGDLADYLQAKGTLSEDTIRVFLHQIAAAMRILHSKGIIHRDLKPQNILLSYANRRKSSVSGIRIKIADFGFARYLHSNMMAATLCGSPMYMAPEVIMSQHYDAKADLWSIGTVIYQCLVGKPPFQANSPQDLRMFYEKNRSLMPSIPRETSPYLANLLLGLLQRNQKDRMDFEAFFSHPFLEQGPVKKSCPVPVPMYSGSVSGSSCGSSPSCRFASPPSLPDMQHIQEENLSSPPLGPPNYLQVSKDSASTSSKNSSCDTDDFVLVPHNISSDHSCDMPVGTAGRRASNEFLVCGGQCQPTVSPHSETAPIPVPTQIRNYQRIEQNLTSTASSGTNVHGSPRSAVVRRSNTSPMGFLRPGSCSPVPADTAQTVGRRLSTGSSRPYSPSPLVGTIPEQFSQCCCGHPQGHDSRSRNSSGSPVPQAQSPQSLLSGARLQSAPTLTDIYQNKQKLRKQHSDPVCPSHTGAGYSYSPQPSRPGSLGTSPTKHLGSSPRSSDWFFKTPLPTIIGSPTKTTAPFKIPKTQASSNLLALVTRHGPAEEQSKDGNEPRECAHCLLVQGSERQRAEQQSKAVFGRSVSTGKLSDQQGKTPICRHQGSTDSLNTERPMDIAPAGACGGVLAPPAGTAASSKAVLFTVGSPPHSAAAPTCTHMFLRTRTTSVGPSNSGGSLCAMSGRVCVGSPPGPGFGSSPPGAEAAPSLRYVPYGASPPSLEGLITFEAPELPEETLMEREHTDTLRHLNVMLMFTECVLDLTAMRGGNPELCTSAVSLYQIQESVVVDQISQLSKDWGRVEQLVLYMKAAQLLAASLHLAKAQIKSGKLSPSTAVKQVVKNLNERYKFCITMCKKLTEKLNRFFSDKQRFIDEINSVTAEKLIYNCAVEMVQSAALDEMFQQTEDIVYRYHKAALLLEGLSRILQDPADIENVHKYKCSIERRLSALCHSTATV

[5] = target: T2, Serine/threonine-protein kinase ULK2 (Homo sapiens); conditions: at 10 µM
[6] = target: T3, Serine/threonine-protein kinase ULK3 (Homo sapiens) (UniProt Q6PHR2); conditions: at 1 µM
T3 sequence (whole entry): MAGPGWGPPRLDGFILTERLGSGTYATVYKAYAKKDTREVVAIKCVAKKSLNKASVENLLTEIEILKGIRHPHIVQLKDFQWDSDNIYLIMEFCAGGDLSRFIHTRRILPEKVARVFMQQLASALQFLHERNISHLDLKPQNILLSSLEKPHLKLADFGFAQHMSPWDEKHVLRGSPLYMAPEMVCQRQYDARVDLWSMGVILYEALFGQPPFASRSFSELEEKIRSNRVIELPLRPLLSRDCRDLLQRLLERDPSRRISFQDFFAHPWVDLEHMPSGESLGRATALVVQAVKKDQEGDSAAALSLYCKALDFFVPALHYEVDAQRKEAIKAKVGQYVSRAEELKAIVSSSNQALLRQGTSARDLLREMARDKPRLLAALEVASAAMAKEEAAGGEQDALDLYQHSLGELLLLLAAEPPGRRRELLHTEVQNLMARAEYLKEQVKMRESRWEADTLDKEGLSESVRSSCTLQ

[7] = target: T3, Serine/threonine-protein kinase ULK3 (Homo sapiens); conditions: at 10 µM
[8] = target: Serine/threonine-protein kinase VRK2 (Homo sapiens) (UniProt Q86Y07); conditions: at 1 µM
Sequence of Serine/threonine-protein kinase VRK2 (Homo sapiens) (Q86Y07 whole entry): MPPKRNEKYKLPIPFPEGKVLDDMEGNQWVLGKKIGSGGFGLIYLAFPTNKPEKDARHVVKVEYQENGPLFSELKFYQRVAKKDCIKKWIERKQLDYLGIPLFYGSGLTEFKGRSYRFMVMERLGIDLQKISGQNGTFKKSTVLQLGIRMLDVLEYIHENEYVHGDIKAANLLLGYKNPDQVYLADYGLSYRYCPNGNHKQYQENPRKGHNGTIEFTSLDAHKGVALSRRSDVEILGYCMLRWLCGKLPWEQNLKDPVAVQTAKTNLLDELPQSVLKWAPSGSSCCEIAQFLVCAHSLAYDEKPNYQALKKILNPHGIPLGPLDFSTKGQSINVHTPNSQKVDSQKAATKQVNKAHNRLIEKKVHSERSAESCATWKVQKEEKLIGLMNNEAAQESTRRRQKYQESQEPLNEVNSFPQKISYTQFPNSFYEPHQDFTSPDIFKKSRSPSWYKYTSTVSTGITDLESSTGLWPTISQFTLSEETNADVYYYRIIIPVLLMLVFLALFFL

[9] = target: Serine/threonine-protein kinase VRK2 (Homo sapiens) (UniProt Q86Y07); conditions: at 10 µM
[10] = target: Serine/threonine-protein kinase WNK2 (Homo sapiens) (UniProt Q9Y3S1); conditions: at 1 µM
[11] = target: Serine/threonine-protein kinase WNK2 (Homo sapiens) (UniProt Q9Y3S1); conditions: at 10 µM
[12] = target: Serine/threonine-protein kinase WNK3 (Homo sapiens) (UniProt Q9BYP7); conditions: at 1 µM
Sequence of Serine/threonine-protein kinase WNK3 (Homo sapiens) (Q9BYP7 whole entry): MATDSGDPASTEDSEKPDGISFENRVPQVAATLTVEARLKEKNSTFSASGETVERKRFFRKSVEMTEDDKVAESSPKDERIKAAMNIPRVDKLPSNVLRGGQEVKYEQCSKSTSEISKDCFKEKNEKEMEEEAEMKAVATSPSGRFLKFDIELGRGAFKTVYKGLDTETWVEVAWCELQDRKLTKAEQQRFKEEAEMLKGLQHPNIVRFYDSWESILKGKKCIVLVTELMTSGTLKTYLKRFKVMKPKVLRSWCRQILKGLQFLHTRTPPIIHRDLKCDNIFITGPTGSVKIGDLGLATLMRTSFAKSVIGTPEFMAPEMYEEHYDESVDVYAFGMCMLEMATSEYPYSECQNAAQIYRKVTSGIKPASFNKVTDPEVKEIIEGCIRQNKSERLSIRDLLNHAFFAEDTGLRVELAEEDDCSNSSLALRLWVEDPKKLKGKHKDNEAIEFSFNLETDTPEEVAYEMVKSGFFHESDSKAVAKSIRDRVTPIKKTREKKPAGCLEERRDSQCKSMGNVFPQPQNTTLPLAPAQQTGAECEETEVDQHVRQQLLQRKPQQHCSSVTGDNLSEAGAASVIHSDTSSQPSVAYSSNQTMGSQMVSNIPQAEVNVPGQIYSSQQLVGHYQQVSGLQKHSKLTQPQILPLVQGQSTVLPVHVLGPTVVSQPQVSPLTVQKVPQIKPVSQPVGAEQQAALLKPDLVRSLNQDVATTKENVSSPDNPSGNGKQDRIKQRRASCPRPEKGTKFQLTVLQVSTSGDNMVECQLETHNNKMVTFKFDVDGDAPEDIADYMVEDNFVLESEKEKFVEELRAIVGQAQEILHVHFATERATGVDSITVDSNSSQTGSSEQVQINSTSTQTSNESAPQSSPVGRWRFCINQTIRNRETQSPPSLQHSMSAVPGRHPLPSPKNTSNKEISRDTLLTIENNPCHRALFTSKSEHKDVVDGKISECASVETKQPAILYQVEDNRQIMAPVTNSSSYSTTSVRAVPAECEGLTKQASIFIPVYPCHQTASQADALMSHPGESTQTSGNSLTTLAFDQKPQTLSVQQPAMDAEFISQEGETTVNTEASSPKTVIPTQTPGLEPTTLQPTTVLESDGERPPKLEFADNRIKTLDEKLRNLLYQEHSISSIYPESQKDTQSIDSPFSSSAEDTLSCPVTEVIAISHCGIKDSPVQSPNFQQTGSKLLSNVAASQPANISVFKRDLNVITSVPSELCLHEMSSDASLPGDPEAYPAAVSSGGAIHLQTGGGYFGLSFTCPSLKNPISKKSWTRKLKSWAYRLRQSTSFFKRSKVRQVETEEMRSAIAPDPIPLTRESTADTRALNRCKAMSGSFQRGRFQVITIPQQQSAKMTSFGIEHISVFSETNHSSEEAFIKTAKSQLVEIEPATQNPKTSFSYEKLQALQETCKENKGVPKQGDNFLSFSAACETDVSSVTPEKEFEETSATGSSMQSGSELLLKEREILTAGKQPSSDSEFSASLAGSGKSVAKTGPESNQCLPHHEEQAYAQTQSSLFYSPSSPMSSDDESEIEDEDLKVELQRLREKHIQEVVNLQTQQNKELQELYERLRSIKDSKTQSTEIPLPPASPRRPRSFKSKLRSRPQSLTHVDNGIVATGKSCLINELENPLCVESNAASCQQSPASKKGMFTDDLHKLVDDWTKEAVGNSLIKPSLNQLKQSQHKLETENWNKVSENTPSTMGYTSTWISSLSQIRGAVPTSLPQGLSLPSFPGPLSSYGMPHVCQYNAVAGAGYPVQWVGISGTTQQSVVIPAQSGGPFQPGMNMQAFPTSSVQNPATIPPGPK

[13] = target: Serine/threonine-protein kinase WNK3 (Homo sapiens) (UniProt Q9BYP7); conditions: at 10 µM
[14] = target: Tyrosine-protein kinase Yes (Homo sapiens) (UniProt P07947); conditions: at 1 µM
Sequence of Tyrosine-protein kinase Yes (Homo sapiens) (P07947 2-543 limits assumed): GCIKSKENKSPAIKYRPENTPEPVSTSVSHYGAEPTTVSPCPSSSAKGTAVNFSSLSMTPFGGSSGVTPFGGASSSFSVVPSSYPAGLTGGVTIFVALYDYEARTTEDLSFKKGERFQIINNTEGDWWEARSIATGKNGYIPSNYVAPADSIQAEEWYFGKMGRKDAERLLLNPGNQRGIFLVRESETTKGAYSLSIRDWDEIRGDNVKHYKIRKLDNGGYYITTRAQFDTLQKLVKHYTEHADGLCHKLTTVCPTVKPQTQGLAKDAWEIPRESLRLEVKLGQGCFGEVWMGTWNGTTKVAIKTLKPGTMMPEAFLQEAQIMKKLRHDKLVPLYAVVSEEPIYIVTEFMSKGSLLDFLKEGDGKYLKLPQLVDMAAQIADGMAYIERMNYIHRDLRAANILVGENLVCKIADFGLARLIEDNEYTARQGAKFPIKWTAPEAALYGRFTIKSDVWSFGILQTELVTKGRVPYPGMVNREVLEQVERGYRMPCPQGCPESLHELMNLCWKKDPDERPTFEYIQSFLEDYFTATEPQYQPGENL

[15] = target: Tyrosine-protein kinase Yes (Homo sapiens) (UniProt P07947); conditions: at 10 µM
[16] = target: T4, Tyrosine-protein kinase ZAP-70 (Homo sapiens) (UniProt P43403); conditions: at 1 µM
T4 sequence (whole entry): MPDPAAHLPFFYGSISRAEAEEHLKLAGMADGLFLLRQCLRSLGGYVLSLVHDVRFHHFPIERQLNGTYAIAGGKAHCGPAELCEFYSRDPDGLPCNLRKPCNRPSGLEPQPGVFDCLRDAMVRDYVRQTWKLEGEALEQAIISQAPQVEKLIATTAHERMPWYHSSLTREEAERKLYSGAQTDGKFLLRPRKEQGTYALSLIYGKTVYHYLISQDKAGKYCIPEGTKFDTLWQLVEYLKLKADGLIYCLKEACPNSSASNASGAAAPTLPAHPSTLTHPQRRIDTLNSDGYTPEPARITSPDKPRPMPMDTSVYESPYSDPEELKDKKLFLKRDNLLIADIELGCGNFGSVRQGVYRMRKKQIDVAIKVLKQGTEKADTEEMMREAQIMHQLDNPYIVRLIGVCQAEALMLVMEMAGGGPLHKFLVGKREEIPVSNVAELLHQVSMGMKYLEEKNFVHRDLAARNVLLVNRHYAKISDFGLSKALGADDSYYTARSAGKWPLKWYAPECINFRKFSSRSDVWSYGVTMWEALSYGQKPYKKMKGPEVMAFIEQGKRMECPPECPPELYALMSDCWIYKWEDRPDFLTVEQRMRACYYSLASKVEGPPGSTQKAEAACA

[17] = target: Death-associated protein kinase 3 (Homo sapiens) (UniProt O43293); conditions: at 1 µM
Sequence of Death-associated protein kinase 3 (Homo sapiens) (O43293 whole entry, looked up): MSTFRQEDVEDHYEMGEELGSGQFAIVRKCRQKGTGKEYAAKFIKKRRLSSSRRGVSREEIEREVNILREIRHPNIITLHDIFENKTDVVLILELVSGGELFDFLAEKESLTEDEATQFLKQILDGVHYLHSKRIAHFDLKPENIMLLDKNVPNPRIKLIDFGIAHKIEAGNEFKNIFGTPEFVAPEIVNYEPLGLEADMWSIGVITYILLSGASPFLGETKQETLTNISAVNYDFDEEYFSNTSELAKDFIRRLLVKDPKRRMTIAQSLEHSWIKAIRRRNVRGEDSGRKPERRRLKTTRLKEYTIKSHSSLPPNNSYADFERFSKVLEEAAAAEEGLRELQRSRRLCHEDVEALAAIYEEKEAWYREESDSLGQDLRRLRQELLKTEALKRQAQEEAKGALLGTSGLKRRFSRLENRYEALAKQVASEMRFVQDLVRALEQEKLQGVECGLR

[18] = target: Death-associated protein kinase 3 (Homo sapiens) (UniProt O43293); conditions: at 10 µM
[19] = target: RAF proto-oncogene serine/threonine-protein kinase (Homo sapiens) (UniProt P04049); conditions: at 1 µM
Sequence of RAF proto-oncogene serine/threonine-protein kinase (Homo sapiens) (P04049 whole entry): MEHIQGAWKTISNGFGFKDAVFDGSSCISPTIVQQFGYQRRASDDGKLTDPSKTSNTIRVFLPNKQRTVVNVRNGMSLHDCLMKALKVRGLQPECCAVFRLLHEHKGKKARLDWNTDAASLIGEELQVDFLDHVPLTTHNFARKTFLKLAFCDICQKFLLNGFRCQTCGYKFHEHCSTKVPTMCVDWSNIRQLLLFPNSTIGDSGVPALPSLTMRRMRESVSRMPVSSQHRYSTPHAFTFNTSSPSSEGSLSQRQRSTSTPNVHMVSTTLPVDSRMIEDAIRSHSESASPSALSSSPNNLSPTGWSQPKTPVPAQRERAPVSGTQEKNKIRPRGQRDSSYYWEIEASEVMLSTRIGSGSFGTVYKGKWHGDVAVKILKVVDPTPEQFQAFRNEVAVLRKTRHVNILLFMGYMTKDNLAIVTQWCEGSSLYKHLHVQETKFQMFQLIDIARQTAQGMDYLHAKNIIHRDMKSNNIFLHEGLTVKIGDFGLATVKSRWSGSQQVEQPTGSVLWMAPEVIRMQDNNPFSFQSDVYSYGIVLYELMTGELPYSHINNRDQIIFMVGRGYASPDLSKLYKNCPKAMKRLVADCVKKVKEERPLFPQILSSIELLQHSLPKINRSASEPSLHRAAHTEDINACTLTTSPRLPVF

[20] = target: RAF proto-oncogene serine/threonine-protein kinase (Homo sapiens) (UniProt P04049); conditions: at 10 µM

Sequence of BDNF/NT-3 growth factors receptor (Homo sapiens) (Q16620 32-822 limits assumed): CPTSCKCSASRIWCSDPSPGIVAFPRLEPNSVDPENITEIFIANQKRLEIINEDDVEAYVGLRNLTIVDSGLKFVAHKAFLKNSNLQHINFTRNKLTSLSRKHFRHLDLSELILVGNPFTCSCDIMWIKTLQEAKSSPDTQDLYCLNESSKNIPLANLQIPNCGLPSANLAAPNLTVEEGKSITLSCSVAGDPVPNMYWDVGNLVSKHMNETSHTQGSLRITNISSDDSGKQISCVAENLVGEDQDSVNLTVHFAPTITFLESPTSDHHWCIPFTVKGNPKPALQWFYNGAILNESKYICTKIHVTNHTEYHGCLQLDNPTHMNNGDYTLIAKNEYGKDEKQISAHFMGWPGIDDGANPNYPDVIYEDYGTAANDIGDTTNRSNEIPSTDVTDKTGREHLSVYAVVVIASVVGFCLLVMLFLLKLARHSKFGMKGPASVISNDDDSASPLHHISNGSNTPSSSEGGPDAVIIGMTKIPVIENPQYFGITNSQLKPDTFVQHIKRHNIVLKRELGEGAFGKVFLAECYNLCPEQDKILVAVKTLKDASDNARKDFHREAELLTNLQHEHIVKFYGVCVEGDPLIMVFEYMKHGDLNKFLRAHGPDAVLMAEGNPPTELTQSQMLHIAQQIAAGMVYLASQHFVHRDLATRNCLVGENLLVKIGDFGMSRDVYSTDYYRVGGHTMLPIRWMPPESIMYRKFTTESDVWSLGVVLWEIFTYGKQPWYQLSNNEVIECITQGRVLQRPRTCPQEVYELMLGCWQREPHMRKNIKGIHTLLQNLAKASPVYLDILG

| Structure (SMILES) | residual activity [1] [%] | residual activity [2] [%] | residual activity [3] [%] | residual activity [4] [%] | residual activity [5] [%] | residual activity [6] [%] | residual activity [7] [%] | residual activity [8] | residual activity [9] [%] | residual activity [10] | residual activity [11] [%] | residual activity [12] | residual activity [13] [%] | residual activity [14] [%] | residual activity [15] [%] | residual activity [16] [%] | residual activity [17] [%] | residual activity [18] [%] | residual activity [19] [%] | residual activity [20] [%] |
| --- | --- | --- | --- | --- | --- | --- | --- | --- | --- | --- | --- | --- | --- | --- | --- | --- | --- | --- | --- | --- |
| CC(=O)O/N=C1\C(=C2\C(=O)Nc3cc(Br)ccc32)Nc2ccccc21 | 1 | 74 | 19 | 93 | 101 | 95 | 66 | 99% (inactive) | 97 | 104% (inactive) | 92 | 101% (inactive) | 94 | 42 | 4 | 106 | 99 | 71 | 80 | 75 |
| c1ccc2c(-c3ccncc3)c[nH]c2c1 | 110 | 109 | 97 | 104 | 97 | 104 | 82 | 101% (inactive) | 88 | 107% (inactive) | 75 | 98% (inactive) | 96 |  | 97 |  | 110 | 107 | 73 | 81 |
| Cc1nc(-c2ccccc2)c(-c2ccncc2)o1 | 53 | 86 | 88 | 118 | 112 | 104 | 104 | 109% (inactive) | 103 | 117% (inactive) | 101 | 104% (inactive) | 100 | 121 | 99 | 127 | 106 | 94 | 60 | 40 |
| CN(C)CCCn1cc(C2=C(c3c[nH]c4ccccc34)C(=O)NC2=O)c2ccccc21 | 14 |  | 79 | 110 | 88 | 101 | 61 | 119% (inactive) | 76 | 120% (inactive) | 86 | 121% (inactive) |  | 105 | 33 | 133 | 62 | 35 | 113 | 110 |
| Cc1cncc2cccc(S(=O)(=O)N3CCCN(C(=O)CN)C[C@H]3C)c12 |  | 100 | 91 | 93 | 47 | 97 | 59 | 94% (inactive) | 66 |  |  |  | 92 |  | 49 |  |  |  | 79 | 95 |
| N#Cc1cnc2cnc(NCc3cccnc3)cc2c1Nc1ccc(F)c(Cl)c1 | 1 | 86 | 69 |  |  | 100 | 88 |  | 93 |  |  | 97% (inactive) | 87 | 9 | 5 | 44 | 65 | 48 | 77 | 91 |
| Cc1ccc(S(=O)(=O)/C=C/C#N)cc1 | 105 | 79 | 87 | 109 | 104 | 97 | 98 | 91% (inactive) | 97 | 94% (inactive) | 95 | 98% (inactive) | 98 | 123 | 103 |  | 88 | 93 | 91 | 87 |
| O=C1NC(=O)/C(=C/c2ccc3c(c2)OC(F)(F)O3)S1 | 24 | 109 | 104 | 106 | 97 | 105 | 89 | 112% (inactive) | 97 | 114% (inactive) | 85 | 104% (inactive) | 98 | 117 | 116 | 116 | 102 | 98 | 92 | 101 |
| c1ccc(-c2n[nH]c3c2oc2ccccc23)cc1 | -3 | 97 | 73 |  | 86 |  | 71 | 99% (inactive) | 77 | 114% (inactive) | 74 |  |  | 99 | 67 |  | 94 | 100 | 74 | 85 |
